Experimental data from PubChem BioAssay (NCI).
About 83,000 compounds went through this panel and 20% of them were active in at least one assay; those are over-represented in the sample as a whole.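 Activity criterion: percent growth below 10, measured after cells in 96-well plates were exposed to a single compound concentration for 48 hours.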 Values without a mark were called inactive. Activity calls are given as the source filed them.

system: MCF7 breast; test: NCI-60 one-dose screen, 48 h (100 = growth as untreated, 0 = no growth, -100 = all killed); details: 10 µM unless noted
Protocol: Growth inhibition of the MCF7 human tumor cell line is measured as a screen for anti-cancer activity. Cells are grown in 96 well plates and exposed to the test compound for 48 hours. Compounds are tested at a single concentration, which is 10^-5 M for most compounds. The reported endpoint is percent growth (GI% or GIPRCNT), where numbers from 0 - 100% represent growth inhibition, and numbers from -100% - 0 represent cell death. For example, a value of 40 represents 60% growth inhibition. A value of 0 means no net growth occurred over the course of the experiment. A value of -40 indicates 40% of cells at the beginning of the experiment died by the end of the experiment. A value of -100 means all cells are dead at the end of the experiment.
NCI-60 Human Tumor Cell Lines Screen was performed using the standard one-dose NCI protocol, which is described in more detail at https://dtp.cancer.gov/discovery_development/nci-60/default.htm.
Compounds with GIPRCNT values below 10 were considered active. Activity score was based on GIPRCNT using the following formula: […]
Score is 0 for GIPRCNT values of 100 or above, 50 for GIPRCNT values of 0, and 100 for GIPRCNT values of -100.

**Q.** `CCCCS(=O)(=O)c1cc(Nc2ccc(O)c3c2C(=O)c2ccccc2C3=O)ccc1C` was tested. Which growth did it give?
**A.** Its growth is 33.8%.

**Q.** With `COc1ccccc1Cn1cc2c(c1)-c1oncc1CC2` as the compound, how does the growth read?
**A.** The growth was 13.4%.

**Q.** How did the growth turn out when `O=C(c1ccccc1)c1ccccc1-c1ccccc1` was run?
**A.** The growth was 18.1%.

**Q.** How did the growth turn out when `O=C1C(=O)c2ccccc2C(O)=C1CCCc1ccc(C2CCCC2)cc1` was run?
**A.** The growth was 33.3%.

**Q.** How did the growth turn out when `CNc1nc2ncn(C)c2c(=O)[nH]1` was run?
**A.** Its growth is 96%.

**Q.** `COC(=O)c1c[n+]([O-])ccc1OC` was tested. Which growth did it give?
**A.** The growth was 101%.

**Q.** How did the growth turn out when `COc1cc2c(c(OC)c1OC)C(=O)CC(c1cccc(C(=O)Nc3cccc(Br)c3)c1)O2` (stereo not given) was run?
**A.** The growth was 68.3%.

**Q.** For `O=c1c2c(c3ccccc3n1-c1ccccc1)NC(=S)NC2c1ccccc1` (stereo not given), which growth is on record?
**A.** The growth was 42.3%.

**Q.** With `COC(=O)C1CC(=O)N(C(=O)Nc2ccc(Cl)cc2Cl)C1` (stereo not given) as the compound, how does the growth read?
**A.** The growth was 87.6%.

**Q.** `C=C(C)[C@@H]1CC[C@]2(COC(=O)c3ccccc3C(=O)O)CC[C@]3(C)[C@H](CC[C@@H]4[C@@]5(C)CCCNC(C)(C)[C@@H]5CC[C@]43C)[C@@H]12` was tested. Which growth did it give?
**A.** The growth was 26.3%.

**Q.** How did the growth turn out when `Nc1cc(N)c2nc(NCCc3ccc(Cl)c(Cl)c3)cnc2c1` was run?
**A.** The growth was -43.5% (active).

**Q.** With `Cc1ccc(S(=O)(=O)NC(CCC(=O)Nc2ccccc2)C(=O)Nc2ccccc2)cc1` (stereo not given) as the compound, how does the growth read?
**A.** Its growth is -8.66% (active).

**Q.** How did the growth turn out when `Clc1ccc(N/N=C(\c2ccccc2)c2ccccn2)nc1` was run?
**A.** Its growth is 3.62% (active).

**Q.** Which growth does the source give for `Cc1nc(NC(=O)NC2CCCCC2)sc1C(=O)NN` here?
**A.** Its growth is 105%.

**Q.** `COc1ccc2cnc(N)c(C#Cc3cc(C(=O)Nc4ccc(CN5CCN(C)CC5)c(C(F)(F)F)c4)cnc3C)c2c1` was tested. Which growth did it give?
**A.** The growth was 39%.

**Q.** For `O=C(/C=C/c1ccc(Br)cc1)c1ccccc1`, which growth is on record?
**A.** Its growth is 8.28% (active).

**Q.** For `COC(=O)C(N)CC(C)C` (stereo not given), which growth is on record?
**A.** Its growth is 98.3%.

**Q.** Which growth does the source give for `CSc1nc(N)n2nccc2n1` here?
**A.** Its growth is 96%.

**Q.** With `C/C(CCC(=O)O)=N/Nc1ccc([N+](=O)[O-])cc1` as the compound, how does the growth read?
**A.** Its growth is 65.2%.

**Q.** `CC(=O)CCS(=O)c1ccccc1` (stereo not given) was tested. Which growth did it give?
**A.** The growth was 91.6%.

**Q.** Which growth does the source give for `CN1C(=O)C(=Cc2coc3ccc(Br)cc3c2=O)C(=O)N(C)C1=O` here?
**A.** Its growth is 88.3%.

**Q.** Which growth does the source give for `Oc1ccc(CN(Cc2ccc(C(F)(F)F)cc2)Cc2ccc(O)c3ncccc23)c2cccnc12` here?
**A.** Its growth is 13.7%.

**Q.** Which growth does the source give for `COc1cccc(CNC(=O)c2cccc(C3CC(=O)c4c(cc(OC)c(OC)c4OC)O3)c2)c1` (stereo not given) here?
**A.** Its growth is 25.3%.

**Q.** `CC1C(=O)CCCC1=O` was tested. Which growth did it give?
**A.** Its growth is 95.8%.

**Q.** `CCCCCCCCCCCCCCCCC(=O)O.CCCCCCCCCCCCCCCCCC(=O)O.CCCCCCCCCCCCCCCCCC(=O)O.CCCCCCCCCCCCCCCCCC(=O)O.CCCCCCCCCCCCCCCCCC(=O)O.CO[CH-]OC12COC1CC(O)C1(C)C(O)C(OC(C)O)C3=C(C)C(OC(=O)C(O)C([NH-])c4ccccc4)CC(O)(C(OC(=O)c4ccccc4)C21)C3(C)C.[Cu+].[Zn].[Zn].[Zn].[Zn].[Zn]` (stereo not given) was tested. Which growth did it give?
**A.** Its growth is 22.1%.

**Q.** Which growth does the source give for `CN(C)CCOC(=O)C(C)(C)C` here?
**A.** The growth was 99.3%.

**Q.** `Cc1ccnc2c(NC(C)CCCN)cc(O)c(O)c12` (stereo not given) was tested. Which growth did it give?
**A.** Its growth is 31.5%.

**Q.** For `COc1ccc(/C=C2\SC(=O)N(Cc3cc(=O)oc4ccc(OC)cc34)C2=O)cc1`, which growth is on record?
**A.** The growth was 82.5%.

**Q.** `COc1ccc(Cn2cc3c(c2-c2ccc(O)cc2)CCc2cnoc2-3)cc1` was tested. Which growth did it give?
**A.** Its growth is 14.7%.

**Q.** With `Clc1ccc(I)c2ccccc12` as the compound, how does the growth read?
**A.** The growth was 95.8%.

**Q.** How did the growth turn out when `COc1cc2c(/C=C3\C(=O)Nc4ccc(Br)cc43)c(Cl)n(C)c2cc1C` was run?
**A.** Its growth is 23.9%.

**Q.** For `O=C1Nc2ccccc2/C1=C/c1cn(CC(O)Cn2cc(/C=C3\C(=O)Nc4ccccc43)c3ccccc32)c2ccccc12` (stereo not given), which growth is on record?
**A.** Its growth is -67.5% (active).

**Q.** For `O=C(/C=C1\C(=O)N(Cc2ccc([N+](=O)[O-])cc2)c2ccccc21)c1ccc(OCCN2CCCC2)cc1`, which growth is on record?
**A.** The growth was 22.3%.

**Q.** `COc1ccc2oc(=O)cc(CN3C(=O)S/C(=C\c4ccc(Cl)cc4)C3=O)c2c1` was tested. Which growth did it give?
**A.** The growth was 86.9%.

**Q.** How did the growth turn out when `CCNc1nnc(COc2ccc(CNC(=O)CCCC/C=C/C(C)C)cc2OC)o1` was run?
**A.** The growth was 95.2%.

**Q.** For `N/C(=N\O)c1ccncc1`, which growth is on record?
**A.** The growth was 97.2%.

**Q.** How did the growth turn out when `CCCCCCCCC(=O)Nc1ccc(O)cc1` was run?
**A.** The growth was 97.9%.

**Q.** For `Brc1ccc(-c2nc3ccccc3s2)cc1`, which growth is on record?
**A.** Its growth is 58.7%.

**Q.** With `CCCCCCCCCCCCCCCC[n+]1cccc(C#N)c1` as the compound, how does the growth read?
**A.** Its growth is 38.5%.

**Q.** Which growth does the source give for `COc1ccc2sc(-n3nc4nc5n(c(=O)c4c3N)-c3ccccc3Sc3ccccc3-5)nc2c1` here?
**A.** The growth was 54.2%.
